# Screens as filed in PubChem BioAssay.
# This is a sample that favours compounds with a hit; in the whole collection about 3.8% have one here.
# hERG WT inh: KCNH2 (human, wildtype) channel inhibition; Q12809; U2OS, BacMam KCNH2, thallium flux FluxOr; active compounds read low; activity change, % at 1.84 µM; 0.37% of 340,000 active; AID 720551;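 active = maximum activity change below -70%; inconclusive = maximum activity change between -70% and -50%; inactive = maximum activity change above -50%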
#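 U2OS cells transduced with wild-type KCNH2 virus are loaded with FluxOr dye for 45 min, and thallium flux is measured in kinetic reads before and after stimulation buffer. Rate constants are normalized to DMSO controls.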
# KCNH2 3.1 block: blocks the human KCNH2 3.1 channel isoform | AID 720553 | activity change, % (tested at about 1.8 µM) | U2OS KCNH2 3.1, thallium flux FluxOr; active compounds read low | 0.95% of 340,000 active;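 active = maximum activity change below -70%; inconclusive = maximum activity change from -70% to -50%; inactive = maximum activity change above -50%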;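 also: thallium influx rate constant from kinetic fluorescence after stimulation buffer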
#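 U2OS cells transduced with KCNH2 3.1 mutant virus (1.77 x 10^8 /mL, 4 h), plated overnight at 37 C, loaded 45 min with FluxOr dye plus Red40 quencher. Thallium flux rate constant from kinetic reads after stimulation buffer, normalised to controls.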
# PLK1 PBD block: blocks phosphopeptide binding to human PLK1 polo-box domain; P53350; Plk1 PBD binding of FITC phosphopeptide, fluorescence polarization; Potency, µM, actives largely listed as inhibitors; 2.8% of 360,000 active; also: series mostly up to about 57 µM; nearly all actives have a fitted effect of over 65% in size
# Target sequence (P53350 whole entry, looked up, the tested form may be a part): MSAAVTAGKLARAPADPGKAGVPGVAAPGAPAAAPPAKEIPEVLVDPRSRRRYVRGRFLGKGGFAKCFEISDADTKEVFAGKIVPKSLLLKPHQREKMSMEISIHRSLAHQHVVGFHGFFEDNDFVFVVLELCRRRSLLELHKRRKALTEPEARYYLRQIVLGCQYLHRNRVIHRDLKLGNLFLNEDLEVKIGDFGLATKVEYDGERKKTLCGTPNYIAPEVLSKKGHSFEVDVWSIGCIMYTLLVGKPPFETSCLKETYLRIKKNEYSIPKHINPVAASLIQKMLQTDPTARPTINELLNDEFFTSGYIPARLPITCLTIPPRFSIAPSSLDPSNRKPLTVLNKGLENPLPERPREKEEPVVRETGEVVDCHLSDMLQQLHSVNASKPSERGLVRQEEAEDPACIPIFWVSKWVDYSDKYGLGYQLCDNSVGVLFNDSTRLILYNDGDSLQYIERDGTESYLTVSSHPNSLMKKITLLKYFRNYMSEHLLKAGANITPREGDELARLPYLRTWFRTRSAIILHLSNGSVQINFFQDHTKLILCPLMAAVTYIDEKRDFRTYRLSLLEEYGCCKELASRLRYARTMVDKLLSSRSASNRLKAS
# VDR inh: vitamin D3 receptor (human) inhibition. P11473. VDR-SRC2-3 peptide fluorescence polarization, 2 h. Potency, µM, most hits filed as inhibitors. 0.93% of 400,000 active. AID 504847
#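 After 23 nl compound addition and a short centrifugation, plates sat for 2 hours at ambient temperature; polarization of fluorescence then indicated loss of VDR binding to peptide SRC2-3.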
# CBFb-RUNX1 inh: CBF-beta/RUNX1 interaction disruption; AID 1477; Q01196+Q13951; AlphaScreen CBFb-His/RUNX1-biotin binding, biochemical; 230,000 tested, under 10 active; Potency, µM (series often up to 59.8 µM), usual class: inhibitors
#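 CBFb-His/RUNX1-biotin, 30 nM each, preincubated 20 min RT; compound 15 min RT; Ni + streptavidin beads 50 ng each, 90 min RT; AlphaScreen read.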
# MBNL1-CUG inh: inhibitors of human MBNL1 binding to CUG repeat RNA. Q9NR56. TR-FRET MBNL1-His/biotin-(CUG)12 binding, 665/545 ratio. Potency, µM (doses to about 57.5 µM), usual class: inhibitors. 0.036% of 280,000 active; active = well fitted inhibition curve with a large enough effect in the signal ratio, with a control signal flat, not every such curve was filed as active; inconclusive = small, poorly fitted or top-dose-only effect, or effect the other way, or a change in a side signal; inactive = no such curve, though single readings can be large or run the other way; the % refers to the signal ratio
#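 Ratiometric TR-FRET (665 over 545 nm, excitation 340 nm) tracks disruption of MBNL1-His/biotin-(CUG)12 complex after 60 min at room temperature, with compounds at 92 nM to 58 uM final.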
# Numbers stand for hits; n = inactive; u = inconclusive; x = no result given. Unless noted, calls follow the shape of the dose curve; as a rule, active = well fitted curve in the direction sought with a large enough effect; inconclusive = small, poorly fitted or top-dose-only effect, or another doubt; inactive = no such curve, though single readings can be large; an effect the other way counts as inactive or inconclusive.
SMILES,hERG WT inh,KCNH2 3.1 block,PLK1 PBD block,VDR inh,CBFb-RUNX1 inh,MBNL1-CUG inh
CN(C)CCOC(=O)c1ccc2[nH]c3c(c2c1)CSCC3,n,n,30µM,n,n,n
COc1cc2c(C#N)c(N3CCN(C)CC3)nc(N)c2c(N)n1,x,x,x,x,n,n
CC[C@H](C)[C@H](NC(=O)[C@H](CO)NC(=O)[C@H](C)NC(=O)[C@H](C)NC(=O)[C@H](CCC(N)=O)NC(=O)[C@H](CCCCN)NC(=O)[C@H](CCCN=C(N)N)NC(=O)[C@@H](N)CS)C(=O)N[C@@H](CCCCN)C(=O)N[C@H](C(=O)N[C@@H](C)C(=O)N[C@H](C(=O)N[C@@H](CO)C(=O)O)C(C)C)C(C)C,x,x,x,u,n,x
Cc1cc(NC(=O)CN2CCN(C/C=C/c3ccccc3)CC2)c([N+](=O)[O-])cc1C,n,-92.4,n,n,n,n
CC1=NN(c2ccccc2)C(=O)/C1=C\c1ccc(Oc2ccc([N+](=O)[O-])cc2[N+](=O)[O-])cc1,n,n,1.89µM,u,u,u
COc1ccc(C)cc1Nc1nc(-c2ccccc2O)nc2ccccc12,n,n,n,n,x,n
CCNC(=S)Nc1ccc2c(c1)c(=O)n(C)n2CC=C(C)C,x,x,21µM,x,x,x
O=C(Nc1ccc(C(=O)Nc2ccc(C(=O)Nc3ccc(S(=O)(=O)O)c4cc(S(=O)(=O)O)cc(S(=O)(=O)O)c34)cc2)cc1)Nc1ccc(C(=O)Nc2ccc(C(=O)Nc3ccc(S(=O)(=O)O)c4cc(S(=O)(=O)O)cc(S(=O)(=O)O)c34)cc2)cc1,x,x,x,5.6µM,u,x
O=C(CS)Nc1ccc2ccccc2c1,n,n,n,79µM,n,n
CSc1nn(Cc2ccccc2C)c(NC(C)=O)c1S(=O)(=O)c1ccc(C)cc1,x,x,x,n,x,x
Cc1ccc(/C=C2/SC(=S)N(CCCC(=O)Nc3cc([N+](=O)[O-])ccc3O)C2=O)cc1,n,-83.3,n,n,x,n
Cc1nc2ccc(NC(=O)c3ccc4ccccc4n3)cc2s1,n,n,n,n,n,n
O=C(Cc1ccccc1)c1ccc2c(c1)OCCO2,n,n,n,n,n,n
COc1ccc(S(=O)(=O)Oc2ccc3ccccc3c2)cc1,n,n,n,n,u,n
O=C1c2cc([N+](=O)[O-])cc3cc([N+](=O)[O-])cc(c23)C(=O)N1c1ccccn1,n,n,u,n,n,x
c1ccc(CN2CCN(C(c3ccccc3)c3ccccc3)CC2)cc1,n,n,n,n,x,n
CCC1CN(C(=O)N2CCC(C(=O)N3CCN(c4ccccc4F)CC3)CC2)c2ccccc2O1 (centres undefined),x,x,x,n,x,x
CCCC(=O)NC(c1ccc(C(C)C)cc1)c1ccc2cccnc2c1O (centres undefined),n,n,n,n,x,n
CC/C=C\C/C=C\C/C=C\CCCCCCCCCCCC(=O)O,x,x,x,50µM,n,x
CC(Oc1ccc(Br)cc1)C(=O)Nc1ncn[nH]1 (centres undefined),x,x,x,n,x,x
CCc1ccccc1NC(=O)c1ccc2c(O)c(S(=O)(=O)c3ccc(OC)cc3)c(=O)[nH]c2c1,n,n,3.4µM,u,x,n
CCOc1ccc(C(=S)NC2CCCCC2)cc1OC,n,n,9.5µM,50µM,n,n
CCCCCc1cc(=O)oc2c(C(CCN3CCCC(C)C3)c3ccc(OC)cc3)c(OC)cc(OC)c12 (centres undefined),-115,-91,n,n,n,n
CCOC(=O)N1CCc2c(sc(NCc3cc(OC)c(OC)cc3OC)c2C(=O)Nc2ccc(OCC)cc2)C1,x,x,x,n,x,x
CC(C)(C)c1cnnn1-c1ccc(C(=O)CCl)cc1,n,n,6.7µM,79.4µM,n,n
SMILES,hERG WT inh,KCNH2 3.1 block,PLK1 PBD block,VDR inh,CBFb-RUNX1 inh,MBNL1-CUG inh
CCN1/C(=c2/s/c(=C3/C(=O)N(c4ccccc4)N=C3C)n(CC)c2=O)C=Cc2ccccc21,n,n,n,n,x,x
CCCCc1ccc(NC(=O)C(=O)NCCN2CCN(Cc3ccc([N+](=O)[O-])cc3)CC2)cc1,-245,-169,n,u,n,x
Clc1ccc2nc(N3CCNCC3)nc(-c3ccccc3)c2c1,n,n,n,n,n,n
CSc1cccc(NC(=O)CC(c2ccc(F)cc2)N2Cc3ccccc3C2=O)c1 (centres undefined),x,x,x,n,x,x
CN(C)c1ccc(C(=O)/C=C/c2cccnc2)cc1,n,n,n,n,x,u
COc1cccc([C@@H]2Oc3ccc(Br)cc3C(=O)[C@H]2OC(=O)NCc2ccco2)c1,x,x,x,n,n,x
O=C(NC1CCCCC1NC(=O)c1cccs1)c1cccs1 (centres undefined),n,n,n,n,n,n
O=C(CSc1cccc[n+]1[O-])c1cccs1,n,n,24µM,n,n,n
COC(=O)CC1=NN(c2ccccc2)C(=O)/C1=C\c1ccc(OC)cc1,n,n,2.67µM,n,n,n
COc1ccc(S(=O)(=O)NCCc2sc3nc(-c4ccc(C)cc4)nn3c2C)cc1C,x,x,x,n,x,x
O=C(COC(=O)c1cc(-c2ccc(Cl)s2)nc2ccccc12)NCc1ccco1,n,n,u,79µM,n,u
Cc1cc2ccccc2n1CCNC(=O)c1ccc(Br)o1,n,n,n,79µM,u,n
COc1ccc2c(c1)CCc1c(C(=O)Nc3c(C)nn(Cc4c(Cl)cccc4Cl)c3C)noc1-2,x,x,x,n,x,x
C=C1CCC(O)C/C1=C\C=C1/CCCC2(C)C1CCC2C(C)/C=C/C(C)C(C)C (centres undefined),x,x,x,x,n,x
Cc1ccc(C)c(/C=C2\N=C(c3ccccc3F)OC2=O)c1,n,n,n,79µM,x,n
COc1cccc(OC)c1C(=O)Nc1nnc(-c2cccs2)s1,n,n,17µM,n,n,n
COc1cccc(O)c1O,x,x,x,50.1µM,x,x
COc1ccc(C(=O)Cn2c(=O)n3nc(CCn4nc(C)cc4C)nc3c3cc(OC)c(OC)cc32)cc1,x,x,x,n,x,x
Cc1cc(C)c(C#N)c(Cl)n1,n,n,n,n,n,x
CCNc1nc(NC(N)=S)nc(NC(C)(C)C)n1,n,n,26.7µM,n,n,n
COc1ccc(-n2nc(C(=O)NCC(=O)NCCCN3CCC(C)CC3)c3ccccc3c2=O)cc1Cl,n,n,n,n,x,u
